PubChem BioAssay (Tox21)
Records with an inconclusive call do not appear. A number with no mark means an inactive call. Active and inactive are the calls of the source. Calls come from the whole dose curve; as a rule, active = well fitted cell-killing curve with a large enough effect in the repeat runs; inconclusive = weak or mixed curves, or effect the other way; inactive = no such curve, though single readings can be large or run the other way.

experiment: qHTS assay to identify small molecule antagonists of the progesterone receptor (PR) signaling pathway - cell viability counter screen (AID 1346798); conditions: PR-UAS-bla HEK293T viability, CellTiter-Glo luminescence, 16 h; series mostly up to 92.4 µM; activity change, negative = cytotoxicity: at the top concentration; note: nearly all actives have a fitted effect of over 50% in size
Description: National Center for Advancing Translational Sciences [NCATS]
NIH Chemical Genomics Center [NCGC]
U.S. Environmental Protection Agency [EPA]
National Institutes of Environmental Health Sciences [NIEHS]
National Toxicology Program [NTP]
U.S. Food and Drug Administration [FDA]
Progesterone receptor (PR), a nuclear hormone receptor, plays an important role in development, metabolic homeostasis and reproduction. It is activated by the steroid hormone progesterone. Endocrine disrupting chemicals (EDCs) and their interactions with steroid hormone receptors like PR causes disruption of normal endocrine function. To identify the compounds that inhibit PR signaling, a PR-UAS-bla GripTite cell line i.e. PR-UAS-bla HEK293T (Invitrogen, Carlsbad, CA, USA) containing a beta-lactamase reporter gene under the control of an UAS response element was used to screen Tox21 10K compound library. The cytotoxicity of the Tox21 compound library against the PR-bla cell line was tested in parallel by measuring the cell viability using CellTiter-Glo assay in the same wells.
Tox21 Assay Protocol Summary:
PR-UAS-bla HEK293T cells were dispensed at 3,000 cells/4 uL of assay medium containing 2% charcoal stripped FBS per well into black wall/clear-bottom 1536-well plates using a Multidrop Combi (ThermoFisher Scientific, Waltham, MA) dispenser. After the assay plates were incubated at a 37C and 5% CO2 for 4 hr, 23 nL of compounds dissolved in DMSO, positive controls or DMSO only was transferred to the assay plate by a Pintool station (Kalypsys, San Diego, CA), followed by addition of 1 uL of R5020 in assay medium using a Flying Reagent Dispenser (FRD, Aurora Discovery, San Diego, CA). The plates were incubated at 37C and 5% CO2 for 16 hr. Then 1 uL of LiveBLAzer B/G FRET substrate was added using a Flying Reagent Dispenser, the plates were incubated at room temperature for 2 hours, and fluorescence intensity was measured by an Envision plate reader (PerkinElmer, Shelton, CT). For cell viability readout that measures cytotoxicity, 4 uL/well of CellTiter-Glo reagent was added into the assay plates using a FRD. After 30 min incubation at room temperature, the luminescence intensity in the plates was measured using a ViewLux (PerkinElmer) plate reader.
% is set by controls: 0 for no effect and ±100 for the full control effect; potency is the fitted concentration of half-maximal effect.

| SMILES | activity change, negative = cytotoxicity | Potency |
| --- | --- | --- |
| CCc1cc(S(=O)(=O)O)c2cc(C(C)C)cccc1-2 | -17.3% [at 42.5 µM] |  |
| CO | 11.8% |  |
| C[N+](C)(C)CC[N+]1(C)Cc2c(Cl)c(Cl)c(Cl)c(Cl)c2C1 | 2.62% [at 42.5 µM] |  |
| CC(=O)c1ccc(C)cc1 | 5.98% |  |
| CN(C)CCn1nnnc1SCC1=C(C(=O)O)N2C(=O)[C@@H](NC(=O)Cc3csc(N)n3)[C@H]2SC1 | -2.87% [at 42.5 µM] |  |
| NS(=O)(=O)c1cc2c(cc1C(F)(F)F)NC(Cc1ccccc1)NS2(=O)=O (stereo not given) | 3.09% [at 42.5 µM] |  |
| CC(C)c1cccc(O)c1 | 13.7% |  |
| C=CCOCC(O)CS(=O)(=O)O (stereo not given) | 10.8% |  |
| C#CC(O)C(CC)CCCC (stereo not given) | 0.712% |  |
| C=CCSCC1Nc2cc(Cl)c(S(N)(=O)=O)cc2S(=O)(=O)N1 (stereo not given) | -1.71% [at 42.5 µM] |  |
| O=[N+]([O-])c1ccc(CCO)cc1 | 7.21% |  |
| CC(C)=CCC/C(C)=C/C(=O)O | 5.62% |  |
| C(=C(c1ccccc1)c1ccccc1)c1ccccc1 | 14.3% |  |
| CC(C)c1ccc2oc3nc(N)c(C(=O)O)cc3c(=O)c2c1 | 1.45% [at 42.5 µM] |  |
| CCCCCCCCC=O | 12.6% |  |
| O=C(O)c1cccc(C(=O)O)n1 | 3.01% |  |
| CCOC(=O)Nc1ccc2c(c1)N(C(=O)CCN1CCOCC1)c1ccccc1S2 | 0.0682% [at 42.5 µM] |  |
| O=C1C(CCS(=O)c2ccccc2)C(=O)N(c2ccccc2)N1c1ccccc1 (stereo not given) | 13.6% [at 42.5 µM] |  |
| OCc1ccccn1 | -1.36% [at 42.5 µM] |  |
| O=C(O)c1ccc[n+]([O-])c1 | -4.22% [at 42.5 µM] |  |

| SMILES | activity change, negative = cytotoxicity | Potency |
| --- | --- | --- |
| OCCCCCCO |  | 61.9 µM (active) |
| COc1cccc(Br)c1 | 4.02% |  |
| CC(C)(C)C(=O)/C=C/c1ccc(Cl)cc1 | 8.97% |  |
| O=S(=O)(O)c1ccccc1O | 1.01% |  |
| Cn1ccc2cc3c(cc21)CCN3C(=O)Nc1cccnc1 | -18% [at 18.9 µM] |  |
| C=C(C)C1CC=C(C)C(O)C1 (stereo not given) | -1.6% |  |
| CCCc1ccc(N)cc1 | -0.115% |  |
| OCC(O)[C@@H](O)[C@H](O)[C@H](O)CO[C@H]1O[C@H](CO)[C@@H](O)[C@H](O)[C@H]1O (stereo not given in full) | 10.5% |  |
| FC(F)(F)C(F)(F)C(F)(F)C(F)(F)C(F)(F)C(F)(F)C(F)(F)C(F)(F)C(F)(F)C(F)(F)F | 3.97% [at 8.39 µM] |  |
| CCCOc1ccccc1-c1nc2n[nH]nc2c(=O)[nH]1 | 2.65% [at 42.5 µM] |  |
| CC(C)COC(=O)c1ccccc1O | 16.5% |  |
| C=C(C)[C@H]1CC=C(C)CC1 | 9.6% |  |
| CCCCCCCCCCCCCCCCCCOCC(O)CO (stereo not given) | -7.1% [at 42.5 µM] |  |
| Cn1cnc2c(=O)[nH]c(N)nc21 | 14.2% |  |
| CCC(C)(C)C1CCC(OC)CC1 (stereo not given) | -12.5% |  |
| CCC(=O)/C=C/c1ccc(OC)cc1 | 18% |  |
| O=c1[nH]c(=O)n([C@H]2O[C@H](CO)[C@@H](O)[C@@H]2O)cc1/C=C\Br | 1.69% [at 42.5 µM] |  |
| O=S(=O)(c1cccc2cnccc12)N1CCCNCC1 | 0.549% [at 42.5 µM] |  |
| CCC(C)OC(=O)N1CCCCC1CCO (stereo not given) | -0.25% |  |
| Cc1ccc(N)cc1[N+](=O)[O-] | -8.24% |  |
